Compounds with a hit are over-represented: about 0.71% of the library has one in this group of screens.
iPSC survival up – enhancers of human iPSC single-cell survival | hiPSC single-cell survival, ATPlite luminescence; 100% = ROCK inhibitor wells, 0% = DMSO | survival enhancement, % at 20 µM | 360,000 compounds, 0.044% hits; in the data active = survival enhancement above about 18%;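 note: cells exposed to compounds for 16 hours before the ATP read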
MIN6 prolif-1 – induces beta-cell replication in MIN6 cells; MIN6 cells proliferation, ATPlite luminescence, 48 h; cells starved in 0.2% serum; 100% = growth in 10% serum; proliferation, % at 10 µM; 330,000 compounds, 0.29% hits; AID 2380;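 active = compounds whose signal lies at least 3.5 SD above the mean of all wells on their plate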;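 note: 0% = DMSO-treated cells in low-serum medium and 100% = 10% serum control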
TAG inh – reduces triacylglycerol accumulation in H9c2 cells | Nile Red lipid (TAG) fluorescence; cells loaded with 200 µM oleic acid | inhibition, % at 12.5 µM | 230,000 compounds, 0.66% hits | AID 651582;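 active = pattern-corrected inhibition of lipid staining of at least 50% with the nuclear-stain viability signal not falling by more than 50%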;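 note: 0% = DMSO wells and 100% = triacsin C control wells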
MIN6 prolif-2 – MIN6 beta-cell replication induction, confirmed; proliferation increase, % at 50 µM; MIN6 beta-cell proliferation, ATPlite luminescence, 48 h; cells kept in 0.2% serum; scaled between 0.2% and 10% serum; 920 tested, under 10 active; shares compounds with MIN6 prolif-1; AID 463095;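 active = proliferation increase above 40% at any of the four tested concentrations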
An asterisk follows results filed as active.

`CCC(C)(C(=O)NC1CCCC1)N(Cc1ccco1)C(=O)Cc1cccs1` (stereo unspecified) gave iPSC survival up -3.7, MIN6 prolif-1 12.0*, TAG inh -15.5 and MIN6 prolif-2 -2.1.
For COc1ccc(OC)c(C2=Nn3c(nnc3C3CCCCC3)SC2)c1 the results were iPSC survival up -0.7, MIN6 prolif-1 9.3*, TAG inh 9.5 and MIN6 prolif-2 -6.3.
`O=C(c1ccco1)N1CCCC(c2nc3c(nnn3Cc3c(Cl)cccc3Cl)c(=O)[nH]2)C1` (stereo unspecified) gave iPSC survival up 0.9, MIN6 prolif-1 8.4* and MIN6 prolif-2 -5.8.
`CC1=C(C(=O)N2CCCCCC2)CC(CC(=O)NC2CC2)C(=O)N1Cc1ccccc1` (stereo unspecified) gave iPSC survival up 1.5.
For CC(C)NC(=O)Cn1cnc2c1c(=O)n(C)c(=O)n2C the results were iPSC survival up -2.6, MIN6 prolif-1 2.6 and TAG inh 0.6.
For CCN1C=C(C(=O)c2ccccc2)C(=O)CC1 the results were iPSC survival up -0.2 and TAG inh 12.9.
`COc1cc(CCCN2CCNC[C@H]2Cc2ccc(O)cc2)cc(OC)c1OC` gave iPSC survival up 1.2, MIN6 prolif-1 -2.9 and TAG inh -9.1.
Screening N#Cc1c([N+](=O)[O-])cc([N+](=O)[O-])cc1S(=O)(=O)Cc1ccccc1 returned iPSC survival up 5.7, MIN6 prolif-1 -7.8 and TAG inh 20.2.
For COc1ccc(/C(C)=N/NC(=O)C(NC(=O)c2ccccc2)c2n[nH]c(=O)c3ccccc23)c(OC)c1 (stereo unspecified) the results were iPSC survival up 0.1, MIN6 prolif-1 6.8*, TAG inh -5.2 and MIN6 prolif-2 4.4.
For C[C@H](CO)N1C[C@H](C)[C@@H](CN(C)Cc2ccc(F)cc2)Oc2ncc(Br)cc2C1=O the results were iPSC survival up 2.1 and TAG inh -1.6.
COc1ccc(OC)c(C(O)c2ncc(-c3ccccc3OC)[nH]2)c1 (stereo unspecified) was read as iPSC survival up -2.1 and TAG inh 1.1.
Cc1ccc(N(CC(=O)NCc2ccccn2)S(=O)(=O)c2ccccc2)cc1C was read as iPSC survival up 0.0, MIN6 prolif-1 9.0* and MIN6 prolif-2 2.3.
Screening Oc1cccc(-c2ccc3nccn3c2)c1 returned iPSC survival up -1.9 and TAG inh 0.6.
COc1ccccc1N(CC(O)CN1CCOCC1)S(=O)(=O)c1ccccc1 (stereo unspecified) was read as iPSC survival up -0.3, MIN6 prolif-1 19.4* and MIN6 prolif-2 0.0.
`Cc1onc(-c2ccccc2)c1C(=O)OCC(=O)N1CCCCC1` gave iPSC survival up -1.6 and TAG inh 6.1.
`CC1(C)Cc2cccc(OCC(=O)Nc3ccccc3F)c2O1` gave iPSC survival up -0.4, MIN6 prolif-1 14.7*, TAG inh -6.6 and MIN6 prolif-2 -4.7.
CCn1cc(/C=C(\NC(=O)c2ccccc2)C(=O)NCCN2CCOCC2)c2ccccc21 was read as iPSC survival up 4.1 and TAG inh 12.5.
For CCOC(=O)c1c(CSC(=N)N)n(C)c2cc(Br)c(OC(C)=O)cc12 the results were iPSC survival up -0.4, MIN6 prolif-1 -6.4 and TAG inh 21.4.
COc1ccc(S(=O)(=O)N2CCCCC2c2cc(C(=O)NCc3ccccc3)no2)cc1 (stereo unspecified) was read as iPSC survival up -1.3 and TAG inh -4.0.
For CC(C)(C)c1ccc(-c2csc(NNC3=NCCCCC3)n2)cc1 the results were iPSC survival up 1.5 and MIN6 prolif-1 -4.8.
`CC1(C(=O)NCc2ccc(Cl)cc2)CCN1C(=O)Cc1ccc(Cl)cc1Cl` (stereo unspecified) gave iPSC survival up -1.3 and TAG inh -12.9.
Fc1ccc(-n2c(-c3ccc4ccccc4n3)n[nH]c2=S)cc1 was read as iPSC survival up 0.9, MIN6 prolif-1 7.9*, TAG inh -0.2 and MIN6 prolif-2 -0.7.
Screening CC1=C(C(=O)N(C(C)C)C(C)C)CC(CC(=O)NCc2cccc3ccccc23)C(=O)N1CCC1=CCCCC1 (stereo unspecified) returned iPSC survival up -1.3.
Screening Cc1ccn2c(C(C)O)nnc2c1 (stereo unspecified) returned iPSC survival up -0.5 and TAG inh -14.3.
